tim10-1 inh – inhibits growth of tim10-1 mutant yeast. S. cerevisiae tim10-1 ts strain growth, BacTiter-Glo, 24 h. hit rate 2.2% among 330,000. inhibition, % at 20 µM;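 active = inhibition of at least 40%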;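 note: mutant grown at 25 °C; 0% = DMSO wells with yeast and 100% = wells holding no yeast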
EBI2 antag – blocks human EBI2 receptor beta-arrestin signaling; EBI2 beta-arrestin recruitment, luminescence, 7a,25-OHC stimulated; inhibition, % at 5 µM; hit rate 0.81% among 360,000; in the data active = inhibition above about 38%;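 note: enzyme fragment complementation signal reports receptor beta-arrestin coupling in cells; 0% = agonist plus DMSO wells and 100% = wells without agonist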
Target sequence (P32249 whole entry, looked up, the tested form may be a part): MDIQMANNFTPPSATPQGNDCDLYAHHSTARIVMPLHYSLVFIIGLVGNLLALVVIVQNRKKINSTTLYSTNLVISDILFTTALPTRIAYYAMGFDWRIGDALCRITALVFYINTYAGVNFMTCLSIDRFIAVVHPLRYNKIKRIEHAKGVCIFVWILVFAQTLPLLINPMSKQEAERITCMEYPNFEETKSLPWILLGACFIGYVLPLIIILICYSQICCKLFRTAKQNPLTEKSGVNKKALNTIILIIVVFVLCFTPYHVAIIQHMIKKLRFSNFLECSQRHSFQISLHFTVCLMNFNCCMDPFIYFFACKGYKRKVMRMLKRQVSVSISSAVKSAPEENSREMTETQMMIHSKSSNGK
PfHsp90 set2 – reduces growth (ATP signal) of yeast expressing P. falciparum Hsp90; S. cerevisiae expressing PfHsp90, BacTiter-Glo ATP, 48 h; yeast lacking PDR1 and PDR3 efflux regulators; inhibition, % at 9.4 µM; hit rate 0.32% among 310,000;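 active = every replicate shows inhibition above about 80%, whatever the replicate mean, limit read from the data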;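 note: 0% = DMSO neutral controls and 100% = 20 µM radicicol positive controls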
SKKanGAS inh – SKKanGAS growth inhibition | S. pyogenes SKKanGAS, kanamycin growth, BacTiter-Glo, 6 h | inhibition, % at 7.5 µM | hit rate 1.3% among 300,000 | AID 1662;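 active = mean replicate score, as percent of positive control median, at least 50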;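 note: strain carries kanamycin resistance gene driven by streptokinase promoter and grows in 40 µg/ml kanamycin; loss of luminescence reflects streptokinase promoter inhibition or plain growth inhibition; 0% = median of DMSO wells and 100% = positive control at its reference dose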
TIM10 inh – TIM10 yeast growth inhibition; S. cerevisiae TIM10 strain growth, BacTiter-Glo luminescence, 24 h; inhibition, % at 10 µM; hit rate 1.4% among 330,000; AID 463195;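 active = inhibition of 40% or more at the single tested concentration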;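 note: wild-type TIM10 isogenic control strain grown at permissive 25 °C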
tim23-1 inh – tim23-1 yeast growth inhibition; S. cerevisiae tim23-1 growth, BacTiter-Glo luminescence, 24 h; inhibition, % at 20 µM; hit rate 1.3% among 330,000; AID 463212;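 active = growth inhibition of the mutant yeast at or above 50%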;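 note: temperature-sensitive mutant grown at 25 °C; plate controls were DMSO-treated mutant yeast for no effect and medium wells lacking yeast for full effect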
Numbers without * were called inactive; · = no result given. Compounds with a hit are over-represented: about 4.7% of the library has one in this group of screens.

SMILES | tim10-1 inh | EBI2 antag | PfHsp90 set2 | SKKanGAS inh | TIM10 inh | tim23-1 inh
Cc1cccc(CS(=O)(=O)Cc2ccc(C(=O)NCCc3ccccc3)o2)c1 | 28 | 32 | -1 | -1 | 0 | 14
Cc1cc(C)c(C)c(S(=O)(=O)N2CCC(C(=O)NNC(=O)c3ccccc3O)CC2)c1C | 10 | 0 | -7 | 61* | -8 | 19
CCC(C)(C)NC(=O)CN(C(=O)CCC(=O)Nc1nccs1)c1ccc2c(c1)OCCO2 | -3 | 0 | -76 | 8 | -9 | 17
O=C(NNC(=S)NC(=O)c1ccco1)c1ccc(NC(=O)c2ccccc2)cc1 | 21 | 4 | 9 | 61* | 8 | 17
CC(=O)NNC(=S)NC(=O)c1ccc(C)cc1 | 15 | 1 | · | 33 | 11 | -64
CCN(C(=O)CCc1nnc2ccc(NCc3ccco3)nn12)c1ccccc1 | 1 | 13 | -3 | -1 | -15 | -7
COC(=O)/C=C1\SC(=Nc2ccc(Cl)c(Cl)c2)NC1=O | -4 | 4 | -18 | 73* | 11 | 14
CC(C)c1ccc(O)c(NC(=S)NC(=O)c2ccc3c(c2)OCO3)c1 | 36 | 8 | -60 | 60* | 28 | 20
COc1ccccc1/C=C/C(=O)N1CCN(S(=O)(=O)c2cccs2)CC1 | 25 | 33 | 11 | · | 16 | 21
CCNC(=O)c1c(NC(=O)c2cc(-c3cc(C)ccc3O)n[nH]2)sc2c1CCCC2 | 27 | 16 | 4 | 82* | 2 | 14
Cc1onc(-c2ccc(Cl)cc2Cl)c1-c1csc(COc2ccccc2)n1 | 10 | 2 | -4 | 2 | 18 | -4
O=C(c1cc(-c2ccccc2)nc2ccccc12)N1CCN(c2ccccc2O)CC1 | 30 | 7 | -44 | 67* | 27 | 40
CC(=O)Nc1ccc(NC(=O)C(C)OC(=O)c2ccc(S(=O)(=O)N3CCCCCC3)cc2)cc1 (stereo not drawn) | 14 | 10 | -7 | · | -2 | 8
Cc1ccc(C)c(S(=O)(=O)/N=C2\C=C(NS(=O)(=O)c3ccccc3)C(=O)c3ccccc32)c1 | 28 | 9 | -4 | 107* | 22 | 45
C[C@H]1[C@H](C)CC[C@]2(C(=O)O)CC[C@]3(C)C(=CC[C@@H]4[C@@]5(C)CC[C@H](O)C(C)(C)[C@@H]5CC[C@]43C)[C@H]12 | -11 | -11 | 10 | 107* | -4 | -10
CCCCNc1nc(N)nc(-c2cc(Cl)ccc2O)n1 | 27 | 15 | 104* | 1 | -69 | 21
CCCCN(CCCC)c1cc(C)nc(-c2ccccc2O)n1 | 18 | 9 | -6 | 54* | -9 | 3
Cc1ccc(O)c(C(=O)CC(=O)c2ccc(Cl)cc2)c1 | · | -2 | -40 | 96* | · | ·
COc1cc(C(=O)NNC(=O)c2ccc3c(c2)OCCO3)cc(OC)c1OC | 3 | -8 | -43 | · | 1 | 6
Cc1ccc(C(=O)N2CCCCC2)cc1S(=O)(=O)N1CCOCC1 | 15 | 2 | 1 | 15 | 19 | 17
O=C(O)CSCC(=O)N(Cc1ccccc1)c1nc(-c2ccccc2)c(-c2ccccc2)s1 | 13 | -3 | -15 | 94* | 11 | 34
Cn1ncc(Cl)c1C(=O)N1CCN(c2ccccc2)CC1 | 4 | -11 | 15 | 24 | -2 | 5
COc1ccc(NC(=O)CC2C(=O)N(C)C(=S)N2CCc2ccc(F)cc2)cc1 (stereo not drawn) | 14 | -5 | · | 6 | 7 | 15
COc1ccc(/C=C2/C(=O)N(c3nc4ccccc4s3)N=C2CSc2ccc(Cl)cc2)cc1 | 9 | 8 | 5 | 68* | 10 | 9
CC(C)c1ccc(NC(=O)COC(=O)c2nn(C)c(=O)c3ccccc23)cc1 | -19 | -11 | 2 | · | -10 | -60
SMILES | tim10-1 inh | EBI2 antag | PfHsp90 set2 | SKKanGAS inh | TIM10 inh | tim23-1 inh
COc1ccccc1N=Nc1nc(-c2ccccc2)c(-c2ccccc2)[nH]1 | · | 38 | 5 | 67* | · | ·
COc1ccc(-n2cnc3cc(NCc4ccccn4)ccc32)cc1 | -16 | -7 | 18 | -2 | 23 | 12
Cc1cc(/C=C2/C(=N)N3C(=NC2=O)SN=C3S(C)(=O)=O)c(C)n1-c1ccc(F)cc1 | 12 | -4 | -1 | 64* | 20 | 30
CCc1ccc(C(=O)NNc2ccc(F)cc2)cc1 | -15 | 5 | 4 | -6 | -43 | 14
O=C1/C(=C\c2cc([N+](=O)[O-])ccc2O)SC(=S)N1Cc1ccc(Cl)cc1 | · | 14 | 12 | 96* | · | ·
Cc1ccc([C@H]2C[C@@H](n3cc(COC(=O)c4ccccc4)nn3)[C@H](O)CN2Cc2cccs2)cc1 | · | 15 | · | · | · | ·
COc1ccc(NC(=O)c2sc3ncnc(N4CCN(c5ccccn5)CC4)c3c2C)cc1Cl | 16 | -3 | 103* | 38 | -40 | 11
O=C(CC1SC(=O)NC1=O)Oc1ccc(/C=N/NC(=O)c2ccccc2O)cc1 (stereo not drawn) | 5 | -10 | -5 | 9 | -14 | 4
COc1ccc(NS(=O)(=O)c2ccc(Cl)c(C(=O)O)c2)cc1S(=O)(=O)N1CCCCC1 | -8 | -5 | 19 | -1 | 5 | 5
O=C(CC1NCCNC1=O)Nc1ccc([N+](=O)[O-])cc1 (stereo not drawn) | -8 | -6 | -17 | -1 | -16 | 6
Cc1ccc(Cl)cc1N1CCN(C(=O)CCS(=O)(=O)c2ccc3c(c2)NC(=O)CO3)CC1 | -6 | -4 | 22 | 1 | 11 | 6
COCCCN=C(c1ccco1)n1c(=S)nc(-c2ccco2)n(CCCOC)c1=S | 22 | -5 | 1 | -4 | 20 | 25
O=C(Nc1nccs1)c1sc2ccccc2c1Cl | 24 | 4 | -6 | 50* | 25 | 19
CCCc1nc2ccccc2c(=O)n1NC(=O)c1c(O)c2cccc3c2n(c1=O)CCC3 | -15 | 5 | -10 | 73* | 1 | 11
CC(=O)[C@]1(O)Cc2c(O)c3c(c(O)c2[C@@H](O[C@H]2C[C@H](N)[C@H](O)[C@H](C)O2)C1)C(=O)c1ccccc1C3=O | 23 | · | · | 104* | -10 | 49
CCOc1ccc2nc(N3C(=O)/C(=C/c4ccc(Cl)cc4)NC3=S)sc2c1 | · | -8 | -2 | 96* | · | ·
O=C(Nc1cccc2c1CCCC2)c1cc(C2CCCCN2C(=O)OCCF)on1 (stereo not drawn) | · | 25 | · | · | · | ·
O=C(Nc1nc(-c2cccs2)cs1)c1cccc(S(=O)(=O)N2CCCCCC2)c1 | 40 | 17 | -2 | 24 | 37 | 26
Cc1ccc2c(c1)/C(=C/c1ccccc1F)C(=O)N2 | 27 | -19 | -31 | -8 | 34 | 49
COC(=O)c1c(NC(=O)Cc2cccs2)sc2c1CCCC2 | 24 | 5 | · | 69* | 2 | 33

Source: PubChem BioAssay (several laboratories)
